High-throughput results: PubChem, The Scripps Research Institute Molecular Screening Center
ADAM10 inh = human ADAM10 inhibitors, primary screen, biochemical, QFRET, HTS | Disintegrin and metalloproteinase domain-containing protein 10 (Homo sapiens), O14672 | recombinant ADAM10, EDANS/DABCYL FRET peptide cleavage, 3 h | inhibition, % at 7 µM | 370,000 compounds, 0.62% hits;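 active means inhibition above a per-campaign cutoff equal to the mean of compounds falling between control-based bounds plus 3 SD, cut at about 20% in these data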
PLC-gamma1 inh = PLC-gamma1 enzyme inhibitors, primary screen, biochemical, fluorescence, purified enzyme. fluorogenic substrate. inhibition, % at 12.2 µM. 370,000 compounds, 0.84% hits. 1-phosphatidylinositol 4,5-bisphosphate phosphodiesterase gamma-1 (Homo sapiens), P19174. AID 720700, 2013; in the data active means inhibition above about 9.5%
sPLA2-III inh = human group III sPLA2 inhibitors, primary screen, biochemical, QFRET, BODIPY PC-A2 liposome substrate. QFRET BODIPY PC-A2 liposome hydrolysis, fluorescence. AID 743126, 2013. inhibition, % at 12.2 µM. 370,000 compounds, 0.56% hits. Group 3 secretory phospholipase A2 (Homo sapiens), Q9NZ20;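 active means inhibition above mean plus 3 SD of compounds lying within the high and low control bounds, cut at about 19% in these data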
Target sequence (Q9NZ20 whole entry, looked up): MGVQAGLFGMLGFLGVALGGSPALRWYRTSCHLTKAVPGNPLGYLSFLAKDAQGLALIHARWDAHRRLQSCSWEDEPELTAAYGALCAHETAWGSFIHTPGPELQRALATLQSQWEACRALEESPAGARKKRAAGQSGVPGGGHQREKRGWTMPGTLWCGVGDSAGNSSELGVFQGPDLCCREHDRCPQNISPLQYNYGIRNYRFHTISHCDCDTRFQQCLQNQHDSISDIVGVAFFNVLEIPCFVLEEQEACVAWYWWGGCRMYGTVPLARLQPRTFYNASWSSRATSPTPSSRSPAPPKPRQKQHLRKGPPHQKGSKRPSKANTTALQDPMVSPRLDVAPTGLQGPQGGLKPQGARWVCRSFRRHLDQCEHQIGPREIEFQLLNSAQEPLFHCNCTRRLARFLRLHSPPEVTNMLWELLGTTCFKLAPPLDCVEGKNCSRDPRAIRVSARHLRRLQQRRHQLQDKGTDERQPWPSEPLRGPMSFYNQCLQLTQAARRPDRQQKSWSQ
ADAM17 inh = ADAM17 inhibitors, primary screen, biochemical, QFRET; recombinant ADAM17, EDANS/DABCYL FRET peptide cleavage; inhibition, % at 6.95 µM; 370,000 compounds, 0.83% hits; Disintegrin and metalloproteinase domain-containing protein 17 (Homo sapiens), P78536;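 active means inhibition above the mean of compounds lying between control limits plus 3 SD, set per campaign, cut at about 8.5% in these data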
KLK7 zymogen act = proKLK7 zymogen activators, primary screen, biochemical, fluorescence intensity; Kallikrein-7 (Homo sapiens), P49862; purified proKLK7, EDANS-DABCYL substrate fluorescence; 100% is mature enzyme control, 0% vehicle; activation, % at 7 µM; 370,000 compounds, 0.9% hits;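 active means activation above the mean of all tested compounds plus 3 SD, computed per campaign excluding outliers beyond control limits, cut at about 13% in these data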
PLCb3 inh = human PLC-beta3 inhibitors, primary screen, biochemical, fluorescence. 1-phosphatidylinositol 4,5-bisphosphate phosphodiesterase beta-3 (Homo sapiens), Q01970. 370,000 compounds, 0.18% hits. Purified PLC-beta3, fluorogenic substrate. inhibition, % at 12.2 µM; in the data active means inhibition above about 11%
proKLK7 act conf = proKLK7 zymogen activators, confirmation, biochemical, fluorescence intensity, triplicate; shares compounds with KLK7 zymogen act; purified proKLK7, EDANS-DABCYL substrate fluorescence; scaled: vehicle 0, mature enzyme 100; activation, % at 7 µM; 3,200 compounds, 68% hits;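 active means activation, as change over the incubation, above the mean of all tested compounds plus 3 SD, cut at about 13% in these data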
EDANS interfere = EDANS-DABCYL substrate optical interference, artefact control for kallikrein-7 zymogen activator project, biochemical, fluorescence intensity, high throughput | shares compounds with KLK7 zymogen act | no enzyme, 4 h; solvent 0%, active enzyme control 100% | activation, % at 7 µM | 3,200 compounds, 80% hits | AID 686952, 2013;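 active means activation above the all-compound mean plus 3 SD, ignoring values outside control-based bounds, cut at about 4.8% in these data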;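 further: value is the 4 h activation minus the activation read at time zero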
K7 EDANS ctr = optically interferes with EDANS-DABCYL fluorescence, kallikrein-7 activator counter-screen; shares compounds with KLK7 zymogen act; EDANS-DABCYL peptide fluorescence interference, no enzyme; EC50, µM; 250 compounds, 20% hits;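 active means compounds that raise the fluorescence signal in this interference counterscreen, with EC50 at or below 10 µM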;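 further: intact quenched peptide substrate alone read at 355 nm excitation and 520 nm emission; signal is fluorescence gain from T0 to T4 after four hours at room temperature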
Numbers stand for hits; – = inactive; · = no result shown. Rows were chosen to be rich in hits. Some 3.4% of all compounds tested hit in one or more screens of this group.

SMILES	ADAM10 inh	PLC-gamma1 inh	sPLA2-III inh	ADAM17 inh	KLK7 zymogen act	PLCb3 inh	proKLK7 act conf	EDANS interfere	others
O=C1c2ccccc2NC(c2ccccc2)N1Cc1ccco1 (stereo not given)	–	–	–	–	17	–	17	7.5	K7 EDANS ctr=–
CCOC(=O)c1c(C)nc(C)c(C(=O)OCC)c1-c1ccc(OC)cc1	–	–	–	–	–	–	·	·
COc1ccc(N2CC(C(=O)Nc3cc(C)on3)CC2=O)cc1 (stereo not given)	–	–	–	–	–	–	·	·
CCN1C(=O)c2cccc3c(S(=O)(=O)NCCc4c[nH]c5ccccc45)ccc1c23	–	–	–	–	15	–	37	55
O=c1c(-c2ccccc2)coc2c(CN3CCCCC3)c(O)ccc12	–	–	–	–	38	–	65	63
COc1ccc2cc3cc(C(=O)NCc4ccc5c(c4)OCO5)oc3nc2c1	–	–	–	–	–	–	·	·
COC(=O)[C@H](C)NC(=O)[C@H](CC(C)C)NC(=O)OC(C)(C)C	–	–	–	–	–	–	·	·
CN1CCN(C(=O)c2ccc(-c3cccs3)s2)CC1	–	–	–	–	32	–	–	5.3
CC(C)CC(C(=O)Oc1ccc2c3c(c(=O)oc2c1)CCC3)N1C(=O)c2ccccc2C1=O (stereo not given)	–	–	–	–	–	–	·	·
COc1ccc(O)c(C(=O)CC(=O)c2ccncc2)c1	–	–	–	–	14.1	–	282.2	290.0
CC1(c2nnnn2Cc2ccccc2)CN(S(C)(=O)=O)CC(=O)N1Cc1cccs1 (stereo not given)	–	–	–	–	–	–	·	·
COC(=O)c1sc2nc(C)cc(C)c2c1N	–	–	–	–	–	–	·	·
Cc1nn(-c2ccc(Cl)cc2Cl)c(=O)c2ccccc12	–	–	–	–	–	–	·	·
O=C(COc1ccc2oc(-c3ccco3)cc(=O)c2c1)N1CCCCC1	–	–	–	–	61	–	60	60
COc1cc2cc(CN(CCCN3CCOCC3)Cc3nnnn3Cc3ccccc3)c(=O)[nH]c2cc1OC	–	–	–	–	15	–	–	–
Cc1cccc2c(N=NC(=O)C(C)n3cnc4ccccc4c3=O)c(O)[nH]c12 (stereo not given)	–	–	–	–	–	–	·	·
Cc1[nH]c2ccccc2c1C(=O)C(=O)N1CCN(c2ccccc2Cl)CC1	–	–	–	–	–	–	·	·
O=C(OC12CCCN(C1)/C(=C/c1cccc(Cl)c1)C2)c1ccc(Cl)cc1 (stereo not given)	–	–	–	–	–	–	·	·
NCCNC(=O)c1c(NC(=O)c2ccccc2)sc2c1CCCC2	–	–	–	–	19.2	–	–	–
O=C(Nc1ccc(F)cc1)OCc1cn(Cc2cc(F)ccc2F)nn1	–	–	–	–	–	–	·	·
